This is a sample that favours compounds with a hit; in the whole collection about 3.8% have one here.
ADAM17 inh – ADAM17 inhibitors, primary screen, biochemical, QFRET; Disintegrin and metalloproteinase domain-containing protein 17 (Homo sapiens), P78536; recombinant ADAM17, EDANS/DABCYL FRET peptide cleavage; inhibition, % at 6.95 µM; 370,000 tested, 0.83% active;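 active means inhibition above the mean of compounds lying between control limits plus 3 SD, set per campaign, cut at about 8.5% in these data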;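 further: 0% = DMSO-only wells as the low control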
Target sequence (P78536 215-824 limits assumed): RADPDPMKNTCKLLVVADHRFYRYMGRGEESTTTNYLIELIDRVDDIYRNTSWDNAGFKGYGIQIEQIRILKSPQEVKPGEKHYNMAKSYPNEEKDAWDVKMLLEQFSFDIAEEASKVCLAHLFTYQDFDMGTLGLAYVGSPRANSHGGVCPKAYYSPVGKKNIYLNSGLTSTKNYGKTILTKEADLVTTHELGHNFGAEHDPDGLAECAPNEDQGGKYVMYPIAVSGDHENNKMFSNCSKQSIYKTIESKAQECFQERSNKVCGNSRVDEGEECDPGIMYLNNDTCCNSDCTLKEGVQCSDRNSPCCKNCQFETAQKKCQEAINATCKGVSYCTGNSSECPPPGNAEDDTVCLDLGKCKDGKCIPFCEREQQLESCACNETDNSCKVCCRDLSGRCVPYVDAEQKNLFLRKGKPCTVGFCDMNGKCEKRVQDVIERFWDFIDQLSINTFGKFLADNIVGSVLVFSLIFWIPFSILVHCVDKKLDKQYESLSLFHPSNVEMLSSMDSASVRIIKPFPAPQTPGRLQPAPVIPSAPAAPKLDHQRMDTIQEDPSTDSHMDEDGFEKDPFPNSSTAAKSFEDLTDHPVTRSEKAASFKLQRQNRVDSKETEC
FGF22 binding-1 – binders of human FGF22 protein, primary screen, FGF22 synaptogenesis inhibitor project, biophysical, thermal shift, single point; Fibroblast growth factor 22 (Homo sapiens), Q9HCT0; recombinant FGF22 thermal shift, SYPRO orange fluorescence; percent of sucrose octasulfate shift, DMSO zero; activity (Tm shift, normalised), % at 9.99 µM; 340,000 tested, 1.5% active; AID 651658, 2012;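 active means mean Tm shift, scaled 0 neutral to 100 positive control, at about 1.3% or above, every replicate too, limit read from the data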
proKLK7 act – proKLK7 zymogen activators, primary screen, biochemical, fluorescence intensity. Kallikrein-7 (Homo sapiens), P49862. purified proKLK7, EDANS-DABCYL substrate fluorescence; 100% is mature enzyme control, 0% vehicle. activation, % at 7 µM. 370,000 tested, 0.9% active. AID 652039, 2013;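 active means activation above the mean of all tested compounds plus 3 SD, computed per campaign excluding outliers beyond control limits, cut at about 13% in these data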
ADAM10 inh – human ADAM10 inhibitors, primary screen, biochemical, QFRET, HTS; recombinant ADAM10, EDANS/DABCYL FRET peptide cleavage, 3 h; 370,000 tested, 0.62% active; AID 720582, 2013; Disintegrin and metalloproteinase domain-containing protein 10 (Homo sapiens), O14672; inhibition, % at 7 µM;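 active means inhibition above a per-campaign cutoff equal to the mean of compounds falling between control-based bounds plus 3 SD, cut at about 20% in these data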;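 further: 0% = DMSO wells while the 100% control is not disclosed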
rRNA inh HTS – reduced GFP signal of wild-type E. coli, primary screen, bacterial rRNA inhibitor project, GFP/RFP fluorescence, OD600, single point; E. coli WT GFP vs humanized-ribosome RFP mutants, 24 h; stronger effect = lower value; DMSO median 0, no signal -100; AID 720706, 2013; GFP signal change (wild-type ribosome), % (no concentration beside the values); 350,000 tested, 1.6% active;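 active means significant combined selectivity score with lowered wild-type GFP, culture density cut under 30%, mutant RFP and density less affected; inactive means any of these conditions unmet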
FGF22 binding-2 – binders of human FGF22 protein, dose response, FGF22 synaptogenesis inhibitor project, biophysical, thermal shift, cherry-pick retest; shares compounds with FGF22 binding-1; recombinant FGF22 thermal shift, SYPRO orange fluorescence; thermal shift activity, °C (ΔTm) at 38 µM; 1,000 tested, 2% active;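 active means fitted rise in melting shift crosses a set limit at or below the top valid dose tested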
FGF22 TSA – binders of human FGF22 protein, dose response, FGF22 synaptogenesis inhibitor project, biophysical, thermal shift, dry powder. Tm shift (activity), % at 38 µM. 50 tested, under 10 active. shares compounds with FGF22 binding-1. Thermal shift assay, SYPRO orange, melting temperature shift. AID 743017, 2013;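 active means compounds whose fitted dose curve of melting temperature shift rises past a set threshold within the tested doses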
SYPRO no-protein – compound-only thermal shift signal without protein, dose response, artefact control for FGF22 binder project, biochemical, cherry-picked samples, RT-PCR instrument. shares compounds with FGF22 binding-1. compound-only SYPRO orange thermal shift counter-screen, no protein. AC50, µM (highest dose often 38 µM). 1,000 tested, 2% active. AID 743019, 2013;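 active means rising signal whose fitted curve reaches the 0.54 level within the top valid dose, showing a melting point, actives reach about 13 µM in these data; inactive means the rest, including activity in the opposite direction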; further: value is where the raw curve crosses a fixed level and not half-maximal
Active calls of the source: *; [ ] = another dose, or the depositor's remark.

Screening O=C1NC[C@H](CCCCN2C[C@H](Cc3ccccc3)N(CC3CCCCC3)C(=O)C2=O)N(CCc2ccc(O)cc2)C1=O returned ADAM17 inh -4, FGF22 binding-1 0, proKLK7 act 0, ADAM10 inh -15 and rRNA inh HTS -21*.
Screening C/C=C/c1ccc([C@@H]2[C@H](C#N)N(C(=O)CN3CCOCC3)[C@H]2CO)cc1 returned FGF22 binding-1 2.3*, rRNA inh HTS 3, FGF22 binding-2 0.16[42 µM] and SYPRO no-protein inactive.
`C[C@H]1CN([C@@H](C)CO)C(=O)Cc2cc(NC(=O)Cn3cnnn3)ccc2O[C@H]1CN(C)CC1CCCCC1` gave FGF22 binding-1 0 and rRNA inh HTS 3.
Screening COc1ccc(NC(=O)Nc2ccc3c(c2)[C@@H]2C[C@H](CC(=O)NCc4ccccn4)O[C@H](CO)[C@@H]2O3)cc1 returned FGF22 binding-1 0 and rRNA inh HTS 0.
O=C(C(=O)N1CCC(CNS(=O)(=O)Cc2ccccc2)CC1)c1cccs1 was read as ADAM17 inh -1, FGF22 binding-1 27*, proKLK7 act 0, ADAM10 inh 3, rRNA inh HTS 7, FGF22 binding-2 0.071 and SYPRO no-protein inactive.
CCOC(=O)c1sc(SC)c(C(C)=O)c1C was read as ADAM17 inh -1, proKLK7 act 0 and ADAM10 inh 5.
For COc1ccc(N2C(=O)C(CC(=O)Nc3ccccc3)N(Cc3ccccn3)C2=S)cc1 (stereo unspecified) the results were ADAM17 inh -2, FGF22 binding-1 1.7*, proKLK7 act 0, ADAM10 inh 3, rRNA inh HTS -11, FGF22 binding-2 -0.015 and SYPRO no-protein inactive.
`COc1ccc(C)cc1NC(=O)C1CCN(S(=O)(=O)c2cccs2)CC1` gave ADAM17 inh -2, FGF22 binding-1 1.9*, proKLK7 act 0, ADAM10 inh 6, rRNA inh HTS 4, FGF22 binding-2 0.011 and SYPRO no-protein inactive.
Cc1onc(-c2ccc3c(c2)OCO3)c1-c1ccc2[nH]ccc2c1 was read as ADAM17 inh 7, FGF22 binding-1 0, proKLK7 act -1, ADAM10 inh 13 and rRNA inh HTS -17.
`CC(C)(C)NC(=O)CSc1nc(N)c(NC(=O)c2ccccc2F)c(=O)[nH]1` gave ADAM17 inh 2, FGF22 binding-1 44*, proKLK7 act 0 and ADAM10 inh 2.
`C[C@@H]1CN([C@H](C)CO)C(=O)c2cc(C#CCN(C)C)cnc2O[C@H]1CN(C)C` gave FGF22 binding-1 0 and rRNA inh HTS 5.
NS(=O)(=O)c1cccc(NC(=O)c2ccc(NS(=O)(=O)c3cccc([N+](=O)[O-])c3)cc2)c1 was read as ADAM17 inh -3, FGF22 binding-1 3.1*, proKLK7 act 0, ADAM10 inh -1, rRNA inh HTS -13, FGF22 binding-2 0.27 and SYPRO no-protein inactive.
`O=c1c2ccccc2nc(COc2ccccc2)n1/N=C/c1c[nH]c2ccccc12` gave ADAM17 inh -3, FGF22 binding-1 0, proKLK7 act -1, ADAM10 inh -2 and rRNA inh HTS 5.
Cc1cccc(NC(=O)CN2C(=O)N/C(=C/c3ccc(-c4cccc(C(=O)O)c4C)o3)C2=O)c1 was read as ADAM17 inh -5, FGF22 binding-1 43*, proKLK7 act 4, ADAM10 inh -16 and rRNA inh HTS 13.
For CCCN1C[C@@H](C)[C@H](OC)CN(C)C(=O)c2cc(NC(=O)Nc3cccc(OC)c3)ccc2OC[C@@H]1C the results were rRNA inh HTS -3.
C[C@H]1CN([C@@H](C)CO)C(=O)c2cc(C#Cc3ccccc3F)cnc2O[C@H]1CN(C)S(=O)(=O)c1ccccc1 was read as FGF22 binding-1 1.7*, rRNA inh HTS -3, FGF22 binding-2 0.086[42 µM] and SYPRO no-protein inactive.
Screening O=C(Cc1cccnc1)N[C@@H]1CC[C@@H](CCn2cc(-c3ccccc3F)nn2)O[C@@H]1CO returned FGF22 binding-1 1.3*, rRNA inh HTS 0, FGF22 binding-2 -0.12 and SYPRO no-protein inactive.
For C=CCN(C(=O)c1csnn1)C(C(=O)NC1CCCCC1)c1ccc(Cl)cc1 (stereo unspecified) the results were ADAM17 inh 1, FGF22 binding-1 1.5*, proKLK7 act 0, ADAM10 inh 7, rRNA inh HTS -4, FGF22 binding-2 -0.074 and SYPRO no-protein inactive.
Screening COc1ccccc1NC(=O)N[C@@H]1CC[C@@H](CCNS(=O)(=O)c2ccc(C)cc2)O[C@@H]1CO returned rRNA inh HTS 1.
For COc1ccccc1CNC(=O)C[C@H]1C[C@H]2c3cc(NC(=O)NC4CCCC4)ccc3O[C@H]2[C@H](CO)O1 the results were FGF22 binding-1 -1 and rRNA inh HTS 2.
For Cc1noc(NS(=O)(=O)c2ccc(NC(=O)c3cccc(S(=O)(=O)N(C)c4ccccc4)c3)cc2)c1C the results were ADAM17 inh 1, FGF22 binding-1 1.6*, proKLK7 act 0, ADAM10 inh -4, rRNA inh HTS -9, FGF22 binding-2 -0.17 and SYPRO no-protein inactive.
`O=C1/C(=C/c2ccccn2)SC(=S)N1NS(=O)(=O)c1ccccc1` gave ADAM17 inh 0, proKLK7 act -1, ADAM10 inh 0 and rRNA inh HTS 0.
Screening CO[C@@H]1CN(C)C(=O)c2ccc(NC(C)=O)cc2OC[C@@H](C)N(C(=O)Cc2ccccn2)C[C@H]1C returned FGF22 binding-1 1.4*, rRNA inh HTS 1, FGF22 binding-2 0.036[42 µM] and SYPRO no-protein inactive.

Compound activity deposited in PubChem BioAssay by several laboratories.
